About 83,000 compounds went through this panel and 20% of them were active in at least one assay; those are over-represented in the sample as a whole.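 Growth was measured after 48 h exposure to one concentration of compound in 96-well plates. Values under 10 count as active.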 The source made the active and inactive calls.
Columns and labels:
Experiment in all cases: NCI-60 one-dose screen, 48 h (100 = growth as untreated, 0 = no growth, -100 = all killed)
Conditions in all cases: 10 µM unless noted
[1] = tested on: NCI-H23 lung
[2] = tested on: NCI-H226 lung
[3] = tested on: NCI-H322M lung
[4] = tested on: HOP-62 NSCLC
[5] = tested on: NCI-H460 lung
[6] = tested on: HOP-92 NSCLC
[7] = tested on: NCI-H522 lung
[8] = tested on: A549/ATCC NSCLC
[9] = tested on: 786-0 renal
[10] = tested on: COLO 205 colon
[11] = tested on: DU-145 prostate
[12] = tested on: K-562 leukemia
[13] = tested on: MALME-3M melanoma
[14] = tested on: MDA-MB-231 breast
[15] = tested on: RXF 393 renal
[16] = tested on: SF-268 CNS
[17] = tested on: SF-295 CNS
[18] = tested on: SF-539 CNS
[19] = tested on: UACC-257 melanoma
[20] = tested on: M14 melanoma

Measured: growth

O=C(NCc1ccc(Cn2c(=O)sn(-c3ccccc3)c2=O)cc1)OCc1ccc2c(Br)cc(Br)c(O)c2n1
inactive: [3] 43.1%
active: [1] -47.2% | [2] -25.8% | [4] -48.4% | [5] -21% | [6] -58.7% | [7] -47.1% | [8] -52.3% | [9] -78.7% | [10] -75.6% | [11] -89.6% | [12] 5.05% | [13] -76.7% | [14] -53.4% | [15] -90.9% | [16] -59.9% | [17] 9.81% | [18] -93.6% | [19] -17.2% | [20] -62.6%

COc1cc(-c2nc(SCCC(C)C)nc(Nc3ccc(S(N)(=O)=O)cc3)c2C#N)cc(OC)c1OC
active: [6] 2.39% | [12] 7.52%
inactive: [1] 51.2% | [2] 44% | [3] 72.7% | [4] 33.5% | [5] 19.7% | [7] 45% | [8] 26.4% | [9] 31.4% | [10] 29.8% | [11] 43.1% | [13] 19.1% | [14] 25.1% | [15] 10.1% | [16] 42.4% | [17] 21.8% | [18] 38.6% | [19] 46% | [20] 20.6%

COc1cc2c(O)n(CCCN3CCOCC3)c3c4cnc5cccc(c(=O)c3c2cc1OC)c54
active: [5] 9.15%
inactive: [1] 33.3% | [2] 38.2% | [3] 47.2% | [4] 14.5% | [6] 58.4% | [7] 16.9% | [8] 30.1% | [9] 19% | [10] 34.2% | [11] 18% | [12] 40.7% | [13] 67.4% | [14] 48.7% | [15] 30.4% | [16] 33.1% | [17] 17.1% | [18] 24.5% | [19] 44% | [20] 16.6%

CCCCC1COc2cccc3c2N1C=C/C3=C\C(=O)n1ccc2ccccc21 (stereo not given)
inactive: [1] 76.5% | [2] 84% | [3] 96.4% | [4] 79.2% | [5] 88.2% | [6] 63.3% | [7] 56% | [8] 78.7% | [9] 90.1% | [10] 91% | [11] 99.1% | [12] 19.2% | [13] 69.3% | [14] 85.1% | [15] 87% | [16] 94.5% | [17] 80.7% | [18] 97.2% | [19] 85.6% | [20] 56%

C=CCc1nc2ccccc2s1
inactive: [1] 95.7% | [2] 101% | [3] 106% | [4] 100% | [5] 104% | [6] 98.6% | [7] 86.6% | [8] 103% | [9] 108% | [10] 113% | [11] 114% | [12] 96.9% | [13] 115% | [14] 103% | [15] 122% | [16] 108% | [17] 117% | [18] 119% | [19] 90.4% | [20] 108%

C=C(C)[C@@H]1CC[C@]2(C(N)=O)CC[C@]3(C)[C@H](CC[C@@H]4[C@@]5(C)CC[C@H](O)C(C)(C)[C@@H]5CC[C@]43C)[C@@H]12
active: [1] -27.1% [100 µM] | [2] -50.5% [100 µM] | [3] -58.9% [100 µM] | [4] -72.2% [100 µM] | [5] -37.5% [100 µM] | [6] -62.8% [100 µM] | [7] -53.8% [100 µM] | [8] -69.3% [100 µM] | [9] -72.2% [100 µM] | [10] -66.2% [100 µM] | [11] -33% [100 µM] | [12] 4.57% [100 µM] | [13] -57.1% [100 µM] | [14] -28.4% [100 µM] | [15] -49.3% [100 µM] | [16] 4.41% [100 µM] | [17] -57.7% [100 µM] | [18] -70.5% [100 µM] | [19] -6.08% [100 µM] | [20] 8.8% [100 µM]

O=C(Nc1ccc(Oc2ccc(F)cc2)c(Cl)c1)c1cnccn1
inactive: [1] 65.6% | [2] 74.4% | [3] 82.2% | [4] 56.2% | [5] 28% | [6] 58.2% | [7] 54.2% | [8] 43.7% | [9] 81% | [10] 69.3% | [11] 79.5% | [12] 21.1% | [13] 70.1% | [14] 58.7% | [15] 72.3% | [16] 72.2% | [17] 72.9% | [18] 67.1% | [19] 79.8% | [20] 92.4%

O=C(Nc1cccnc1)c1ccc2ccc3ccc(C(=O)Nc4cccnc4)nc3c2n1
inactive: [1] 23.1% | [3] 10.5% | [6] 23.9% | [7] 30.7% | [8] 22.1% | [9] 19.9% | [10] 13.2% | [11] 14.6% | [12] 17.1% | [13] 46.7% | [14] 25.2% | [16] 15.9% | [19] 30.8% | [20] 15.5%
active: [2] 4.52% | [4] 9.18% | [5] 1.69% | [15] -50.4% | [17] 5.39% | [18] -6.56%

O=C(CSc1nc2ccc([N+](=O)[O-])cc2[nH]1)Nc1cccc(Cl)c1
inactive: [2] 12.9% | [3] 62.4% | [4] 35% | [5] 25.3% | [8] 28.9% | [9] 28.6% | [10] 26.4% | [11] 36.3% | [12] 16.4% | [14] 41.1% | [15] 44.5% | [16] 24.3% | [17] 21.7% | [18] 45.2% | [19] 15% | [20] 29.4%
active: [1] -2.48% | [6] -27.9% | [7] 4.64% | [13] 2.51%

COC(=O)C(=Cc1ccccc1[N+](=O)[O-])C(=O)OC
active: [7] -3.3% | [11] -45.6% | [12] -12% | [15] -29.1% | [16] 0.377%
inactive: [1] 38.8% | [2] 97.6% | [3] 54.9% | [4] 104% | [5] 41.2% | [6] 16.5% | [8] 44.2% | [9] 41.3% | [10] 38% | [13] 25.2% | [14] 48% | [17] 97.1% | [18] 58.1% | [19] 57.1% | [20] 32%

C=C(C)[C@@H]1CC[C@]2(C)[C@H](C(=O)C=C3[C@@H]4C[C@](C)(C(=O)N5CCN(C)CC5)CC[C@]4(C)CC[C@]32C)[C@@]1(C)CCC#N
active: [1] -73.6% [100 µM] | [2] -68.4% [100 µM] | [3] -98.6% [100 µM] | [4] -84.5% [100 µM] | [5] -89.9% [100 µM] | [6] -45.6% [100 µM] | [7] -68.9% [100 µM] | [8] -67.3% [100 µM] | [9] -85.5% [100 µM] | [10] -69.4% [100 µM] | [11] -51.6% [100 µM] | [12] -4.62% [100 µM] | [13] -86.5% [100 µM] | [14] -92.4% [100 µM] | [15] -86.4% [100 µM] | [16] -76.2% [100 µM] | [17] -88% [100 µM] | [18] -92% [100 µM] | [19] -77.1% [100 µM] | [20] -62.6% [100 µM]

[2H]C1([2H])CCN(C(=O)C2CC2)c2cc(NS(=O)(=O)c3ccc(-c4cccc(C(N)=O)c4)cc3)ccc21
inactive: [1] 44% | [2] 61.1% | [3] 64.6% | [4] 29.1% | [5] 17.3% | [6] 33.3% | [7] 14% | [8] 45.2% | [9] 81.8% | [10] 37.7% | [11] 72% | [12] 20.7% | [13] 39.6% | [14] 42.3% | [15] 48.4% | [16] 51.9% | [17] 19.8% | [18] 23.4% | [19] 47.7% | [20] 86.4%

COc1ccc(C2CC(c3ccc4ccccc4c3)=NN2c2nc(O)c(C3=c4cc(OC)ccc4=NC3=O)s2)cc1 (stereo not given)
active: [1] -29.8% | [2] -70.6% | [3] -17% | [4] -60.7% | [5] -39.8% | [6] -67.7% | [7] -74.1% | [8] -72.4% | [9] -73.3% | [10] -73.3% | [11] 1.32% | [12] 0.0361% | [13] -61.7% | [14] -54.7% | [15] -66.3% | [16] -32.5% | [17] -59% | [18] -27.9% | [19] -52.5% | [20] -67.1%

CCCN1CC(c2ccc(OC)c(OC)c2)=C(c2cn(C(=O)OCC)c3ccccc23)C1=O
active: [15] -0.611%
inactive: [1] 65.8% | [2] 76.8% | [3] 90.6% | [4] 45.9% | [5] 37.1% | [6] 26.2% | [7] 24% | [8] 46.3% | [9] 54.6% | [10] 41.7% | [11] 71.9% | [12] 13.3% | [13] 51.6% | [14] 43.3% | [16] 58.2% | [17] 32.4% | [18] 28.1% | [19] 90.1% | [20] 70.4%

— PubChem BioAssay (NCI)
